The sample as a whole holds a higher share of hits than the screen did.
Cycloheximide cs: counter-screen for Shiga toxin inhibitors: cycloheximide protein synthesis inhibition; cell reporter, cycloheximide protein synthesis inhibition counterscreen; max response, %; AID 2314; 12% of 300,000 active; in the data active means max response mostly above about 13%, no sharp cut-off; inactive means mostly below about 14%; further: read at 38.3 µM for the half of the compounds with a filed dose; 0% is about no effect
LmPK inhibitor: inhibitors of Leishmania mexicana pyruvate kinase; Q27686; purified LmPK, Kinase-Glo ATP luminescence, 1 h; Potency, µM (titrated, usually from 57.5 µM), without a hit: at the top dose activity change, negative = inhibition, most hits filed as inhibitors; 0.37% of 290,000 active; AID 1721; further: potency means the concentration at half of the fitted maximal effect; on the % scale 0 is the no-effect control and ±100 the full control effect
Target sequence (Q27686 whole entry, looked up): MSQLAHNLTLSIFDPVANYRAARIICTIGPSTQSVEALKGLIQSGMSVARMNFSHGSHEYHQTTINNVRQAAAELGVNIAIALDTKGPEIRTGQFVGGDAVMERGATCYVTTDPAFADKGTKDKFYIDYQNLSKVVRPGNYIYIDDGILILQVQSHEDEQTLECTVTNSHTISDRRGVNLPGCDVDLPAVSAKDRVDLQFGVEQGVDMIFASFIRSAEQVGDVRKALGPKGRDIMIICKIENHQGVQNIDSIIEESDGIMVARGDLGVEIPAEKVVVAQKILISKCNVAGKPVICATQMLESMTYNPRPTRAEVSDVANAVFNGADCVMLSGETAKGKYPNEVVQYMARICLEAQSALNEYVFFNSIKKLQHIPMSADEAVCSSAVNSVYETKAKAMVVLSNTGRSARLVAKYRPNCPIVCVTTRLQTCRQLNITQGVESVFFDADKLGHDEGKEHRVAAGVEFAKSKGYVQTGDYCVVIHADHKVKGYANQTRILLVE
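In 50 mM imidazole pH 7.2 with 7 mM MgCl2, LmPK (0.1 nM) turned over PEP (0.5 mM) and ADP (0.1 mM) for 1 h at room temperature. Luciferase read-out of ATP.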
TbPYK inhibitor: blocks Trypanosoma brucei pyruvate kinase | 0.12% of 410,000 active | Q57TT1 | TbPYK enzyme, Kinase-Glo Plus ATP luminescence, 45 min | Potency, µM (doses to about 76.8 µM), inactives show at the top dose activity, negative = inhibition, actives largely listed as inhibitors; further: potency means the concentration at half of the fitted maximal effect; on the % scale 0 is the no-effect control and ±100 the full control effect; nearly all actives have a fitted effect of over 50% in size
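Readout: single end-point luminescence (Kinase-Glo Plus, 10 min). Reaction conditions were TbPYK/substrate plus 130 uM ADP, 45 min at RT, pH 7.2 TEA buffer. No-enzyme wells served as controls, and data were normalized before concentration-response fitting.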
Sm TGR inh: S. mansoni TGR enzyme inhibition; Q962Y6; purified TGR, DTNB reduction, TNB absorbance 405 nm; Potency, µM (titrated, usually from 114 µM), inactives show at the highest dose activity change, negative = inhibition, hits mostly inhibitors; 3% of 360,000 active; AID 485364; further: potency means the concentration at half of the fitted maximal effect; on the % scale 0 is the no-effect control and ±100 the full control effect; nearly all actives have a fitted effect of over 60% in size
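Kinetic colorimetric format: TGR-catalysed, NADPH-driven DTNB reduction monitored via TNB absorbance. Enzyme dispensed at 20 nM; compound exposure 15 min at room temperature before reaction start.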
Shiga toxin inh: inhibitors of Shiga toxin in Vero cells | Vero cells, Shiga toxin protein synthesis inhibition reporter | inhibition, % at 38.7 µM | 9.2% of 290,000 active | AID 2315; in the data active means inhibition mostly above about 28%, no sharp cut-off; inactive means mostly below about 43%; further: 0% is about no effect
Giardia FBPA inh: Giardia lamblia aldolase inhibition; A8B2U2; purified Giardia FBPA; Potency, µM (doses to about 59.6 µM), inactives show at the highest dose activity, negative = inhibition, usual class: inhibitors; 0.71% of 290,000 active; AID 2451; further: potency means the concentration at half of the fitted maximal effect; on the % scale 0 is the no-effect control and ±100 the full control effect; nearly all actives have a fitted effect of over 55% in size
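Giardia FBPA (40 nM reagent) was preincubated 10 min at RT with compound (up to 57.5 uM final), then substrate plus GAPDH/TPI/NAD/arsenate coupling system with diaphorase/resazurin was added; resorufin fluorescence (525/598 nm) was read after 20 min.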
Numbers without * were called inactive; [ ] = remark or other dose. Unless noted, the call rests on the fitted dose curve; in most records, active means well fitted curve in the direction sought with a large enough effect; inconclusive means small, poorly fitted or top-dose-only effect, or another doubt; inactive means no such curve, though single readings can be large; an effect the other way counts as inactive or inconclusive.

Results for CCCCOC(OCCCC)[C@H](O)CSc1ccc2ccccc2c1 ?
Giardia FBPA inh: -3%[12.9 µM]

How did CCCCCC(=O)Nc1ccc(-c2csc(N)n2)cc1 do in these assays?
Cycloheximide cs: 57*; LmPK inhibitor: 3%; TbPYK inhibitor: -1%; Sm TGR inh: -3%; Shiga toxin inh: 123*; Giardia FBPA inh: -17%

What do the screens show for `CC1CCCCN1C(=O)CSc1n[nH]c(-c2ccccc2)n1` (stereo not drawn)?
TbPYK inhibitor: 0%; Sm TGR inh: 1%

What do the screens show for `CC(=O)Oc1ccccc1C(=O)Oc1ccccc1C(=O)O`?
TbPYK inhibitor: 5%; Sm TGR inh: 0%; Giardia FBPA inh: 15%

Results for Cc1cc(C)cc(N2C(=O)CSC23C(=O)N(CC(=O)NCCc2ccccc2)c2ccccc23)c1 (stereo not drawn) ?
TbPYK inhibitor: 1%; Sm TGR inh: -10%

How did CCn1c(C)nc2c(C)[n+](CC(=O)c3ccc(Br)cc3)ccc21 do in these assays?
Cycloheximide cs: 25*; LmPK inhibitor: 0%; TbPYK inhibitor: 2%; Sm TGR inh: -5%; Shiga toxin inh: 61*; Giardia FBPA inh: 0%

How did CCOC(=O)N1CCN(C(=O)c2ccc3ccccc3c2)CC1 do in these assays?
Cycloheximide cs: -3; LmPK inhibitor: -5%; TbPYK inhibitor: 3%; Sm TGR inh: -1%; Shiga toxin inh: -7; Giardia FBPA inh: 11%

What do the screens show for `CC(=O)Nc1ccc(S(=O)(=O)NN=c2sc3ccccc3n2C)cc1N`?
TbPYK inhibitor: 4%

Results for CCCCn1nnc(NC(=O)c2ccc(-c3ccccc3)cc2)n1 ?
Cycloheximide cs: 41*; LmPK inhibitor: -2%; TbPYK inhibitor: 4%; Sm TGR inh: 6%; Shiga toxin inh: active; Giardia FBPA inh: -1%

What do the screens show for `C/C(=N\NC(=O)c1ccccc1O)c1cccc(NC(=O)c2ccccc2)c1`?
Cycloheximide cs: 19*; LmPK inhibitor: 0%; TbPYK inhibitor: 8%; Sm TGR inh: 8%; Shiga toxin inh: 42*; Giardia FBPA inh: -4%

How did Cc1cccc2sc(N(CCN3CCOCC3)C(=O)CCS(=O)(=O)c3ccccc3)nc12 do in these assays?
TbPYK inhibitor: 0%; Sm TGR inh: 45µM*

How did O=C(NC(N1CCOCC1)C(Cl)(Cl)Cl)c1ccccc1Cl (stereo not drawn) do in these assays?
Cycloheximide cs: 3; LmPK inhibitor: 0%; TbPYK inhibitor: -1%; Sm TGR inh: 20µM*; Shiga toxin inh: -8; Giardia FBPA inh: 2%

What do the screens show for `CC1CCc2c(sc(NC(=O)c3cc(-c4cccc(Cl)c4)on3)c2C(N)=O)C1` (stereo not drawn)?
TbPYK inhibitor: 0%; Sm TGR inh: 3%

Results for Cc1ccc(-c2noc(CCC(=O)NC3CC3)n2)cc1 ?
Cycloheximide cs: 20*; LmPK inhibitor: -4%; TbPYK inhibitor: 1%; Sm TGR inh: 5%; Shiga toxin inh: 43; Giardia FBPA inh: 0%

Results for Cc1ccc(CNC(=O)c2ccc(Nc3nc4ccccc4n4nnnc34)cc2)cc1 ?
TbPYK inhibitor: -1%; Sm TGR inh: 4%

Results for Cc1ccc(C(=O)NCCOc2cccc(C)c2)cc1 ?
Cycloheximide cs: 37*; LmPK inhibitor: -2%; TbPYK inhibitor: 4%; Shiga toxin inh: 83*; Giardia FBPA inh: 0%

Results for O=C(Nc1cccnc1)Nc1cc(Cl)cc(Cl)c1 ?
Cycloheximide cs: 1; LmPK inhibitor: 6%; TbPYK inhibitor: -14%; Sm TGR inh: 0%; Shiga toxin inh: -1; Giardia FBPA inh: -1%

What do the screens show for `Cc1ccc(N2CC(C(=O)NCc3ccc(C)n3C)CC2=O)cc1` (stereo not drawn)?
Cycloheximide cs: -2; LmPK inhibitor: -5%; TbPYK inhibitor: 1%; Sm TGR inh: 40µM*; Shiga toxin inh: -5; Giardia FBPA inh: inconclusive

Bioassay records from PubChem BioAssay.
